Where “and” joins values, the source holds several entries; their conditions need not be identical. Equal values may be shown once. A structure can be active in one record and inactive in another. Calls of active or inactive are those of the source. How the source made its calls: active means hit-call score of the fitted dose curve at least 0.9, where 1 is the maximum; inactive means score below 0.9.
Legend:
[1] = read-out: TIMP metallopeptidase inhibitor 1 (TIMP1), TIMP1 (gene 7076); experiment: BSK_hDFCGF_TIMP1: BioMAP Diversity Plus: hDFCGF Assay for TIMP metallopeptidase inhibitor 1 (TIMP1) Biomarker Activity (AID 2283062); details: primary human foreskin fibroblasts; actives raise or lower the signal
Summary of the method: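 ELISA readout of TIMP-1 from human dermal foreskin fibroblast cultures 24 h post-dosing. Curves were fitted in both directions against DMSO baseline, with SRB total-protein staining in parallel cultures as a cytotoxicity check.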

[2] = read-out: Monokine induced gamma interferon (MIG), CXCL9 (gene 4283); experiment: BSK_hDFCGF_MIG: BioMAP Diversity Plus: hDFCGF Assay for Monokine induced gamma interferon (MIG) Biomarker Activity (AID 2283063); details: primary human foreskin fibroblasts; actives raise or lower the signal
Summary of the method: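 Fibroblasts (human foreskin, primary) dosed, 24 h, MIG by ELISA; fit bidirectional vs DMSO.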

[3] = read-out: Matrix Metallopeptidase 1 (MMP1), MMP1 (gene 4312); experiment: BSK_hDFCGF_MMP1: BioMAP Diversity Plus: hDFCGF Assay for Matrix Metallopeptidase 1 (MMP1) Biomarker Activity (AID 2283064); details: primary human foreskin fibroblasts; actives raise or lower the signal
Summary of the method: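 Human foreskin fibroblasts exposed to chemical for 24 h; MMP1 detected by ELISA, with DMSO as baseline for bidirectional fitting.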

[4] = read-out: Vascular cell adhesion molecule 1 (VCAM1), VCAM1 (gene 7412); experiment: BSK_hDFCGF_VCAM1: BioMAP Diversity Plus: hDFCGF Assay for Vascular cell adhesion molecule 1 (VCAM1) Biomarker Activity (AID 2283065); details: primary human foreskin fibroblasts; actives raise or lower the signal;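 on AC50: VCAM-1 protein level quantified by ELISA after 24 h chemical exposure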
Summary of the method: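 ELISA read-out of VCAM-1 on human skin fibroblasts, 24 h post-dose; gain or loss of signal fitted bidirectionally against DMSO baseline.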

[5] = read-out: Plasminogen activator inhibitor-1 (PAI1), SERPINE1 (gene 5054); experiment: BSK_hDFCGF_PAI1: BioMAP Diversity Plus: hDFCGF Assay for Plasminogen activator inhibitor-1 (PAI1) Biomarker Activity (AID 2283066); details: primary human foreskin fibroblasts; actives raise or lower the signal
Summary of the method: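 Fibroblasts from human foreskin were treated with test chemical. After 24 h, PAI-1 was measured by ELISA. Activity was fitted in both directions relative to DMSO.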

[6] = read-out: Intercellular Adhesion Molecule 1 (ICAM1), ICAM1 (gene 3383); experiment: BSK_KF3CT_ICAM1: BioMAP Diversity Plus: KF3CT Assay for Intercellular Adhesion Molecule 1 (ICAM1) Biomarker Activity (AID 2283067); details: primary human keratinocytes with fibroblasts; actives raise or lower the signal
Summary of the method: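 ELISA readout of ICAM-1; KF3CT human skin co-culture (keratinocytes + foreskin fibroblasts), 24 h post-dose; gain/loss fit vs DMSO baseline.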

[7] = read-out: Interferon-gamma inducible Protein 10 (IP10), CXCL10 (gene 3627); experiment: BSK_KF3CT_IP10: BioMAP Diversity Plus: KF3CT Assay for Interferon-gamma inducible Protein 10 (IP10) Biomarker Activity (AID 2283068); details: primary human keratinocytes with fibroblasts; actives raise or lower the signal
Summary of the method: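 KF3CT co-culture (keratinocytes + foreskin fibroblasts), 24 h compound, IP-10 by ELISA; bidirectional fit vs DMSO baseline.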

[8] = BSK_KF3CT_SRB: Viability Assessment in the BioMAP Diversity Plus: KF3CT Assay (AID 2283069); details: primary human keratinocytes with fibroblasts;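 further: read 24 h after compound addition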
Summary of the method: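 Overt cytotoxicity is assessed as total protein by sulforhodamine B staining in parallel human skin co-cultures at 24 h after dosing. DMSO serves as negative control and baseline.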

[9] = read-out: Interleukin-1 alpha (IL1a), IL1A (gene 3552); experiment: BSK_KF3CT_IL1a: BioMAP Diversity Plus: KF3CT Assay for Interleukin-1 alpha (IL1a) Biomarker Activity (AID 2283070); details: primary human keratinocytes with fibroblasts; actives raise or lower the signal
Summary of the method: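 Readout is IL-1a level by ELISA, compared bidirectionally with DMSO as baseline. Cells: human keratinocytes co-cultured with foreskin fibroblasts, harvested 24 h post-dose.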

[10] = read-out: TIMP metallopeptidase inhibitor 2 (TIMP2), TIMP2 (gene 7077); experiment: BSK_KF3CT_TIMP2: BioMAP Diversity Plus: KF3CT Assay for TIMP metallopeptidase inhibitor 2 (TIMP2) Biomarker Activity (AID 2283071); details: primary human keratinocytes with fibroblasts; actives raise or lower the signal
Summary of the method: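 Chemicals were dosed onto human skin primary co-cultures of keratinocytes and foreskin fibroblasts, and TIMP-2 was measured by ELISA after 24 hours. Activity in either direction was fitted relative to DMSO.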

[11] = read-out: Transforming growth factor beta 1 (TGFb1), TGFB1 (gene 7040); experiment: BSK_KF3CT_TGFb1: BioMAP Diversity Plus: KF3CT Assay for Transforming growth factor beta 1 (TGFb1) Biomarker Activity (AID 2283072); details: primary human keratinocytes with fibroblasts; actives raise or lower the signal
Summary of the method: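 KF3CT co-culture (keratinocytes + fibroblasts), 24 h exposure → TGF-b1 ELISA → bidirectional fit, DMSO = baseline. Parallel SRB total-protein staining (0.1% SRB, 10% TCA fixation, 560 nm) for cytotoxicity.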

[12] = read-out: C-C motif chemokine 2 (Homo sapiens) (UniProt P13500); experiment: BSK_KF3CT_MCP1: BioMAP Diversity Plus: KF3CT Assay for Monocyte Chemoattractant Protein 1 (MCP1/CCL2) Biomarker Activity (AID 2283073); details: primary human keratinocytes with fibroblasts; actives raise or lower the signal
Summary of the method: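 KF3CT skin co-culture (keratinocytes/foreskin fibroblasts), 24 h post-dose; MCP-1 by ELISA; gain/loss of signal fit bidirectionally vs DMSO baseline.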

[13] = read-out: Matrix Metallopeptidase 9 (MMP9), MMP9 (gene 4318); experiment: BSK_KF3CT_MMP9: BioMAP Diversity Plus: KF3CT Assay for Matrix Metallopeptidase 9 (MMP9) Biomarker Activity (AID 2283074); details: primary human keratinocytes with fibroblasts; actives raise or lower the signal;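 on AC50: MMP9 protein level quantified by ELISA in the co-culture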
Summary of the method: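 Values come from bidirectional fitting relative to DMSO of MMP-9 levels, which were measured by ELISA. Measurements were taken 24 h after chemical dosing of a keratinocyte and foreskin fibroblast co-culture.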

[14] = read-out: urokinase plasminogen activator (uPA), PLAU (gene 5328); experiment: BSK_KF3CT_uPA: BioMAP Diversity Plus: KF3CT Assay for urokinase plasminogen activator (uPA) Biomarker Activity (AID 2283075); details: primary human keratinocytes with fibroblasts; actives raise or lower the signal
Summary of the method: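 Values derive from bidirectional fitting against DMSO controls. Keratinocyte/foreskin fibroblast co-cultures received chemical; 24 h later uPA was detected by ELISA, with SRB total-protein staining in parallel wells for overt cytotoxicity.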

CD40, CD40 (gene 958) = experiment: BSK_LPS_CD40: BioMAP Diversity Plus: LPS Assay for CD40 Biomarker Activity (AID 2283076); details: primary human HUVEC with PBMC; actives raise or lower the signal
Summary of the method: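 ELISA readout of CD40 in HUVEC/PBMC co-culture (BSK_LPS system), 24 h post-dosing; bidirectional curve fit, DMSO baseline; parallel SRB total-protein staining for cytotoxicity.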

[15] = read-out: E-selectin (Homo sapiens) (UniProt P16581); experiment: BSK_LPS_Eselectin: BioMAP Diversity Plus: LPS Assay for Eselectin Biomarker Activity (AID 2283077); details: primary human HUVEC with PBMC; actives raise or lower the signal
Summary of the method: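 ELISA readout of E-selectin, 24 h post-dose, HUVEC + PBMC co-culture (LPS system). Gain or loss of signal vs DMSO baseline, bidirectional fit.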

[16] = read-out: Interleukin-8 (IL8), CXCL8 (gene 3576); experiment: BSK_LPS_IL8: BioMAP Diversity Plus: LPS Assay for Interleukin-8 (IL8) Biomarker Activity (AID 2283078); details: primary human HUVEC with PBMC; actives raise or lower the signal
Summary of the method: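 HUVEC + PBMC co-culture, LPS-activated; test chemicals dosed, IL-8 read by ELISA at 24 h. Bidirectional curve fit vs DMSO baseline (gain or loss of signal).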

[17] = BSK_LPS_SRB: Viability Assessment in the BioMAP Diversity Plus: LPS Assay (AID 2283079); details: primary human HUVEC with PBMC;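 further: total protein by sulforhodamine B absorbance as a cytotoxicity measure; measured one day after compound addition; fitted in both directions against DMSO so loss or gain of signal counts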
Summary of the method: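 HUVEC + PBMC co-culture, LPS-stimulated; compound 24 h. 10% TCA fix, 0.1% SRB stain, A560. Bidirectional fit vs DMSO.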

[18] = read-out: Interleukin-1 alpha (IL1a), IL1A (gene 3552); experiment: BSK_LPS_IL1a: BioMAP Diversity Plus: LPS Assay for Interleukin-1 alpha (IL1a) Biomarker Activity (AID 2283080); details: primary human HUVEC with PBMC; actives raise or lower the signal
Summary of the method: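 HUVEC/PBMC co-culture, LPS system; 24 h after dosing; IL-1a by ELISA; gain or loss of signal fitted bidirectionally vs DMSO baseline.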

Sequence of E-selectin (Homo sapiens) (P16581 whole entry, looked up): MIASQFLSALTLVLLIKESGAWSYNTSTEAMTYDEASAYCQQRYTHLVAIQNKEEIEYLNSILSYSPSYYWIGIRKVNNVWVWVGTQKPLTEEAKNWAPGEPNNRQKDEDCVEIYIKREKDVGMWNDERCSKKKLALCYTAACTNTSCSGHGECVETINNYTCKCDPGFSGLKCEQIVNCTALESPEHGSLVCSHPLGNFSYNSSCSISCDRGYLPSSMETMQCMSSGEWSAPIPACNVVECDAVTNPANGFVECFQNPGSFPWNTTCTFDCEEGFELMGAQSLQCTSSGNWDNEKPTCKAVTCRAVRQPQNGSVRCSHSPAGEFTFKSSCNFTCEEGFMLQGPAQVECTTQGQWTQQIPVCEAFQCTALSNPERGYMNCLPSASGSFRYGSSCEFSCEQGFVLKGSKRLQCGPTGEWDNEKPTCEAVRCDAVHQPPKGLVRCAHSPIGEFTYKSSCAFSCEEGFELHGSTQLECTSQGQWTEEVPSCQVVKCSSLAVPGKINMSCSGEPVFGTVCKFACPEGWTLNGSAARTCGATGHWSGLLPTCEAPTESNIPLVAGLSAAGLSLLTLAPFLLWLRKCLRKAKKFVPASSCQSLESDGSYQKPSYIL

With `OCCC(F)(F)C(F)(F)C(F)(F)C(F)(F)C(F)(F)C(F)(F)C(F)(F)C(F)(F)F` the AC50 [1] was 16.3 µM (active) and 14.6 µM (active), the outcome [1] was “inactive” and the AC50 [2] was 18 µM (active) and 17.8 µM (active). The outcome [2] was “inactive”, the AC50 [3] was 17.9 µM (active) and 17 µM (active) and the outcome [3] was “inactive”. For the same molecule, the AC50 [4] was 16.1 µM (active) and 12.8 µM (active), the outcome [4] was “inactive” and the AC50 [5] was 12.8 µM (active). The outcome [5] was “inactive”, the AC50 [6] was 23.2 µM (active) and 20 µM (active) and the outcome [6] was “inactive”. The AC50 [7] was 15.7 µM (active), the outcome [7] was “inactive” and the AC50 [8] was 18.1 µM (active) and 14.5 µM (active). The outcome [8] was “inactive”, the AC50 [9] was 17.3 µM (active) and 9.96 µM (active) and the outcome [9] was “inactive”. The AC50 [10] was 19.9 µM (active) and 14.6 µM (active), the outcome [10] was “inactive” and the outcome [11] was “inactive”. The AC50 [12] was 20.1 µM (active) and 18 µM (active), the outcome [12] was “inactive” and the AC50 [13] was 13.6 µM (active) and 12.2 µM (active). The outcome [13] was “inactive”, the AC50 [14] was 17.1 µM (active) and 19.1 µM (active) and the outcome [14] was “inactive”. For the same molecule, the AC50 (CD40, CD40 (gene 958)) was 30.6 µM (active) and 29.1 µM (active), the outcome (CD40, CD40 (gene 958)) was “inactive” and the AC50 [15] was 40 µM (active) and 30 µM (active). The outcome [15] was “inactive”, the AC50 [16] was 30 µM (active) and the outcome [16] was “inactive”. For the same molecule, the AC50 [17] was 15.8 µM (active) and 17.4 µM (active), the outcome [17] was “inactive” and the AC50 [18] was 18.7 µM (active) and 23.8 µM (active). The outcome [18] was “inactive”.

For `COCC(C)O` (stereo not drawn), the outcome [1] was “inactive”, the outcome [2] was “inactive” and the outcome [3] was “inactive”. The outcome [4] was “inactive”, the outcome [5] was “inactive” and the outcome [6] was “inactive”. For the same molecule, the outcome [7] was “inactive”, the outcome [8] was “inactive” and the outcome [9] was “inactive”. The outcome [10] was “inactive”, the outcome [11] was “inactive” and the outcome [12] was “inactive”. For the same molecule, the outcome [13] was “inactive”, the outcome [14] was “inactive” and the outcome (CD40, CD40 (gene 958)) was “inactive”. The outcome [15] was “inactive”, the outcome [16] was “inactive” and the outcome [17] was “inactive”. For the same molecule, the outcome [18] was “inactive”.

For `c1ccc2c(c1)ccc1ccccc12`, the outcome [1] was “inactive”, the outcome [2] was “inactive” and the outcome [3] was “inactive”. The outcome [4] was “inactive”, the outcome [5] was “inactive” and the outcome [6] was “inactive”. For the same molecule, the outcome [7] was “inactive”, the outcome [8] was “inactive” and the outcome [9] was “inactive”. For the same molecule, the outcome [10] was “inactive”, the outcome [11] was “inactive” and the outcome [12] was “inactive”. For the same molecule, the outcome [13] was “inactive”, the outcome [14] was “inactive” and the outcome (CD40, CD40 (gene 958)) was “inactive”. For the same molecule, the outcome [15] was “inactive”, the outcome [16] was “inactive” and the outcome [17] was “inactive”. For the same molecule, the outcome [18] was “inactive”.

In the case of `CCCCOCCO`, the outcome [1] is reported as “inactive”, the outcome [2] is reported as “inactive” and the outcome [3] is reported as “inactive”. For the same molecule, the outcome [4] was “inactive”, the outcome [5] was “inactive” and the outcome [6] was “inactive”. The outcome [7] was “inactive”, the outcome [8] was “inactive” and the outcome [9] was “inactive”. For the same molecule, the outcome [10] was “inactive”, the outcome [11] was “inactive” and the outcome [12] was “inactive”. For the same molecule, the outcome [13] was “inactive”, the outcome [14] was “inactive” and the outcome (CD40, CD40 (gene 958)) was “inactive”. For the same molecule, the outcome [15] was “inactive”, the outcome [16] was “inactive” and the outcome [17] was “inactive”. The outcome [18] was “inactive”.

With `ClC1=C(Cl)C(Cl)(Cl)C(Cl)=C1Cl` the AC50 [1] was 12.4 µM (active), the AC50 [2] was 13.6 µM (active) and the AC50 [3] was 13.9 µM (active). For the same molecule, the AC50 [4] was 6.75 µM (active), the AC50 [5] was 8.9 µM (active) and the AC50 [6] was 9.94 µM (active). For the same molecule, the AC50 [7] was 8.82 µM (active), the AC50 [8] was 7.42 µM (active) and the AC50 [9] was 7.98 µM (active). The AC50 [10] was 11.8 µM (active), the AC50 [11] was 9.02 µM (active) and the AC50 [12] was 9.19 µM (active). For the same molecule, the AC50 [13] was 9.06 µM (active), the AC50 [14] was 10.7 µM (active) and the AC50 (CD40, CD40 (gene 958)) was 10.2 µM (active). The AC50 [15] was 11.9 µM (active), the AC50 [16] was 13.9 µM (active) and the AC50 [17] was 11.4 µM (active). For the same molecule, the AC50 [18] was 10.1 µM (active).

Source: PubChem BioAssay (EPA / NIEHS)
